The values below come from PubChem BioAssay (NCI).

Structures are written as SMILES. Compounds without any hit were thinned out: in the full panel of roughly 83,000, 20% have a hit.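 Results are percent growth after 48 hours of single-concentration exposure. 100 means growth as in untreated cells, lower positive values show inhibition; negative values down to -100 show cell death.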 Activity calls are given as the source filed them.

The assay has as its system HCC-2998 colon. Put plainly: NCI-60 one-dose screen, 48 h (100 = growth as untreated, 0 = no growth, -100 = all killed). Conditions: 10 µM. The method, then: Growth inhibition of the HCC-2998 human tumor cell line is measured as a screen for anti-cancer activity. Cells are grown in 96 well plates and exposed to the test compound for 48 hours. Compounds are tested at a single concentration, which is 10^-5 M for most compounds. The reported endpoint is percent growth (GI% or GIPRCNT), where numbers from 0 - 100% represent growth inhibition, and numbers from -100% - 0 represent cell death. For example, a value of 40 represents 60% growth inhibition. A value of 0 means no net growth occurred over the course of the experiment. A value of -40 indicates 40% of cells at the beginning of the experiment died by the end of the experiment. A value of -100 means all cells are dead at the end of the experiment.
NCI-60 Human Tumor Cell Lines Screen was performed using the standard one-dose NCI protocol, which is described in more detail at https://dtp.cancer.gov/discovery_development/nci-60/default.htm.
Compounds with GIPRCNT values below 10 were considered active. Activity score was based on GIPRCNT using the following formula: […]
Score is 0 for GIPRCNT values of 100 or above, 50 for GIPRCNT values of 0, and 100 for GIPRCNT values of -100.
Regarding `Cc1ccc2[nH]c(=S)n(-c3ccc(F)cc3)c(=O)c2c1`, the growth was 111% (inactive). For `COc1ccc2cc([C@H](C)C(=O)[Se]CCC#N)ccc2c1`, the growth was 10.1% (inactive).

On to `CC[C@]12C=CCN3CC[C@@]4(c5ccc(OC)cc5N(C)[C@H]4[C@@](O)(C(=O)OC)[C@@H]1OC(=O)CCCC[P+](c1ccc(OC)cc1)(c1ccc(OC)cc1)c1ccc(OC)cc1)[C@@H]32`, for which the growth is -88.4% (active). The figure for `CCC[Se]C(=O)c1ccc(C(=O)[Se]CCC)s1` is -8.78% (active). As to `O=C(/C=C/c1ccc(F)cc1)c1nc2ccccc2n1Cc1ccc(F)cc1`, the growth is -78.9% (active). As for `COC(=O)CCn1c(-c2ccc(-n3cc(-c4ccc(O[C@H]5O[C@@H]6OC7(C)CC[C@H]8[C@H](C)CC[C@@H]([C@H]5C)[C@@]68OO7)cc4)nn3)cc2)nc2ccccc21`, the growth is 38.5% (inactive).

Take `O=C(/C=C/c1ccco1)c1nc2ccccc2n1Cc1ccc(Br)cc1`: the growth was 12.7% (inactive). On to `C[C@H]1[C@H](OC(=O)CCC(=O)N(CCCc2cn(-c3ccc(CN4CCOCC4)cc3)nn2)CCNc2ccnc3cc(Cl)ccc23)O[C@@H]2OC3(C)CC[C@H]4[C@H](C)CC[C@@H]1[C@@]24OO3`, for which the growth was 40.1% (inactive). For the compound `O=C(/C=C/c1ccc(Cl)cc1)c1nc2ccccc2n1Cc1ccc(F)cc1`, the growth is 32.5% (inactive). Consider `COc1cc(OC)c(S(=O)(=O)N(CCCl)CCCl)cc1C(=O)/C=C/c1ccc(C)cc1`, for which the growth is 93.6% (inactive). Consider `C[C@H]1[C@H](OC(=O)CCC(=O)N(CCCc2cn(-c3ccc(C#N)cc3)nn2)CCNc2ccnc3cc(Cl)ccc23)O[C@@H]2OC3(C)CC[C@H]4[C@H](C)CC[C@@H]1[C@@]24OO3`, for which the growth is 70.3% (inactive). For the compound `CC[C@]12C=CCN3CC[C@@]4(c5ccc(OC)cc5N(C)[C@H]4[C@@](O)(C(=O)OC)[C@@H]1OC(=O)CCCC[P+](c1ccc(C)cc1)(c1ccc(C)cc1)c1ccc(C)cc1)[C@@H]32`, the growth is -85.8% (active). For `CC1=C(CCC=NNC(N)=O)C2=C(C)C3(CC3)[C@@](C)(O)C(=O)C2=C1`, the growth was -87% (active).

`C=CC[Se]C(=O)c1ccc(C(=O)[Se]CC=C)s1`: the growth was -85.7% (active). `C[C@H]1[C@@H](Oc2ccc(-c3cn(-c4ccnc5cc(Cl)ccc45)nn3)cc2)O[C@@H]2OC3(C)CC[C@H]4[C@H](C)CC[C@@H]1[C@@]24OO3`: the growth is 48.8% (inactive). `CC(=O)Oc1ccccc1C(=O)[Se]C(=NC(C)C)NC(C)C`: the growth is -91% (active). Consider `CC[C@]12C=CCN3CC[C@@]4(c5ccc(OC)cc5N(C)[C@H]4[C@@](O)(C(=O)OC)[C@@H]1OC(=O)CCCC[P+](C1CCCCC1)(C1CCCCC1)C1CCCCC1)[C@@H]32`, for which the growth is -87.8% (active). As to `O=C(NC([Se])=NC1CCCCC1)c1ccc2c(c1)OCO2`, the growth was 74.1% (inactive). In the case of `O=C(/C=C/c1ccccc1)c1nc2ccccc2n1Cc1ccc(Br)cc1`, the growth is -97.3% (active). For `O=C(/C=C/c1ccc(Cl)cc1Cl)c1nc2ccccc2n1Cc1ccc(Br)cc1`, the growth was 70.4% (inactive). Regarding `O=C(/C=C/c1ccccc1)c1nc2ccccc2n1Cc1ccc(F)cc1`, the growth was -95.8% (active).

In the case of `CCOP(=O)(CC(F)(F)C(F)(F)F)OCC`, the growth is 86.3% (inactive). For the compound `COCCOCCOCCOc1ccc(-n2cc(-c3ccc(O[C@H]4O[C@@H]5OC6(C)CC[C@H]7[C@H](C)CC[C@@H]([C@H]4C)[C@@]57OO6)cc3)nn2)cc1`, the growth was 59.2% (inactive).

Consider `CC(=O)Oc1ccccc1C(=O)NC([Se])=NC1CCCCC1`, for which the growth was 28.1% (inactive).

In the case of `COc1cc(OC)c(/C=C/C(=O)c2nc3ccccc3n2Cc2ccc(F)cc2)c(OC)c1`, the growth was 105% (inactive). For `CC1=C2C(=C[C@@](C)(COP(=O)(Oc3ccccc3)Oc3ccccc3)[C@@H]2O)C(=O)[C@@](C)(O)C12CC2`, the growth is -85.5% (active). For `COc1cc2cc(C(=O)N3C[C@@H](CCl)c4c3cc(OC(=O)N3CCN(C(=O)CCC(=O)N5CCN(C)CC5)[C@@H]5CSSC[C@@H]53)c3ccccc43)[nH]c2c(OC)c1OC`, the growth was -99.1% (active). Turning to `O=C(/C=C/c1cccc(Br)c1)c1nc2ccccc2n1Cc1ccc(Br)cc1`, the growth is -94.7% (active). As to `COCCOCCOCCOc1ccc(-n2cc(CCCN(CCNc3ccnc4cc(Cl)ccc34)C(=O)CCC(=O)O[C@@H]3O[C@@H]4OC5(C)CC[C@H]6[C@H](C)CC[C@@H]([C@H]3C)[C@@]46OO5)nn2)cc1`, the growth is 67.2% (inactive). The figure for `CC[C@]12C=CCN3CC[C@@]4(c5ccc(OC)cc5N(C)[C@H]4[C@@](O)(C(=O)OC)[C@@H]1OC(=O)CCC[P+](c1ccc(C)cc1)(c1ccc(C)cc1)c1ccc(C)cc1)[C@@H]32` is -91.4% (active); for `CC12OOC(C)(OO1)C2CCC(=O)NCCNc1ccnc2cc(Cl)ccc12` (stereo not given) it is 99.7% (inactive); for `COc1ccc(OC)c(/C=C/C(=O)c2nc3ccccc3n2Cc2ccc(F)cc2)c1` it is -93.6% (active).

For `CC12CCC3(CCC(=O)NCCCNc4ccnc5cc(Cl)ccc45)[C@@](C)(OO[C@]3(C)O1)O2`, the growth was 22.8% (inactive). With `COC(=O)C[C@](O)(CCC(C)C)C(=O)O[C@H]1C(OC)=C[C@@]23CCCN2CCc2cc4c(cc2[C@@H]13)OCO4`, the growth was -62.4% (active).

Consider `N#C[Se]CC(=O)Nc1cccc(C(F)(F)F)c1`, for which the growth was 54.7% (inactive). Turning to `COc1cc2cc(C(=O)N3C[C@@H](CCl)c4c3cc(OC(=O)N3CCN(C)[C@@H]5CSSC[C@H]53)c3ccccc43)[nH]c2c(OC)c1OC`, the growth is -79.9% (active).

For `O=C(/C=C/c1ccc(Cl)cc1Cl)c1nc2ccccc2n1Cc1ccc(F)cc1`, the growth was 27.3% (inactive). Consider `O=C(/C=C/c1ccc(Br)cc1)c1nc2ccccc2n1Cc1ccc(Br)cc1`, for which the growth is -89.6% (active). Consider `CC[C@@]12CC(C(=O)OC)=C3Nc4cc5c(cc4[C@@]34CCN(C[C@H]3O[C@H]31)[C@@H]24)[C@@H]1[C@H](O5)[C@@H](O)[C@@]2(CC)CC(C(=O)OC)=C3Nc4cc(OC)ccc4[C@@]34CCN1[C@@H]24`, for which the growth is -65% (active). As for `CC12OOC(C)(OO1)C2CCC(=O)OCCNc1ccnc2cc(Cl)ccc12` (stereo not given), the growth was 88.5% (inactive).
